Bioassay records as filed in PubChem.
Lamin A splicing = qHTS Assay for Modulators of Lamin A Splicing | HeLa LMNA splicing GFP/RFP minigene ratio, 48 h | Potency, µM (series often up to 46.1 µM), for inactives: top-dose ratio change, negative = inhibition, most hits filed as inhibitors | actives 0.01% (n = 200,000) | AID 1487, 2009; active = well fitted inhibition curve with a large enough effect in the signal ratio, with a control signal flat, not every such curve was filed as active; inconclusive = small, poorly fitted or top-dose-only effect, or effect the other way, or a change in a side signal; the % refers to the signal ratio
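Read-out is the ratio of GFP to DsRed2 object intensity, acquired by 488 nm laser-scanning cytometry on HeLa lamin A-EGFP minigene reporter cells. Compound incubation 48 hrs at 37 °C in Opti-MEM with 2% FBS; DMSO 0.5% final.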
KinaseGlo FLuc = Counterscreen for Luciferase (Kinase-Glo TM) Inhibition; Potency, µM (doses to about 38.3 µM), inactives show at the top dose activity change, negative = inhibition, usual class: inhibitors; Kinase-Glo luciferase, ATP luminescence, 8 min; AID 1379, 2008; actives 0.28% (n = 200,000); active = well fitted curve in the direction sought with a large enough effect; inconclusive = small, poorly fitted or top-dose-only effect, or another doubt; inactive = no such curve, though single readings can be large; an effect the other way counts as inactive or inconclusive; note: nearly all actives have a fitted effect of over 60% in size
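Substrate mix (final 50 mM imidazole pH 7.2, 50 mM KCl, 7 mM MgCl2, 10 uM ATP, 0.01% Tween 20, 0.05% BSA) plus pin-tool compound, then Kinase-Glo detection mix; 8 min ambient, luminescence read.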
ALDH1A1 block = qHTS Assay for Inhibitors of Aldehyde Dehydrogenase 1 (ALDH1A1) | Purified ALDH1A1, NADH fluorescence, propionaldehyde substrate | actives 7.3% (n = 220,000) | Aldehyde dehydrogenase 1A1 (Homo sapiens), P00352 | Potency, µM (top dose mostly 75.3 µM), inactives show at the highest dose activity, negative = inhibition, most hits filed as inhibitors;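 note: plate controls were no enzyme wells and a reference inhibitor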
Target sequence (P00352 whole entry, looked up): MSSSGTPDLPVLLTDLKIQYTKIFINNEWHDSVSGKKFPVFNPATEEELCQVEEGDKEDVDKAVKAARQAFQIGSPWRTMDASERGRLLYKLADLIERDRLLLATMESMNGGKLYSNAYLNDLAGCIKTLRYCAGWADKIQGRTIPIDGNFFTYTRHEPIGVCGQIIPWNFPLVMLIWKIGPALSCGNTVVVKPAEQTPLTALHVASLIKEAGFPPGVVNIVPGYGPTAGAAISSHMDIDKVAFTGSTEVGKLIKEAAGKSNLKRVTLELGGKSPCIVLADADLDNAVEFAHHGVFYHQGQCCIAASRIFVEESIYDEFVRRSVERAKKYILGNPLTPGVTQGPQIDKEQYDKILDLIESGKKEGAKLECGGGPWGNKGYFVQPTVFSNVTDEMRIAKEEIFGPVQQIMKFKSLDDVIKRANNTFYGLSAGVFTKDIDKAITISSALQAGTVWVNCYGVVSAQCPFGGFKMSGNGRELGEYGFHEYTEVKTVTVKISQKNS
IMPase Li cell = qHTS Assay for Identifying the Cell-Membrane Permeable IMPase Inhibitors: Potentiation with Lithium; CHO-M1 cells, IP1 TR-FRET (IP-One), carbachol + lithium; Potency, µM (top dose mostly 59.4 µM), without a hit: at the highest dose activity, negative = IMPase inhibition, hits mostly inhibitors; actives 0.35% (n = 210,000); AID 1457, 2008; active = well fitted curve in the direction sought with a large enough effect; inconclusive = small, poorly fitted or top-dose-only effect, or another doubt; inactive = no such curve, though single readings can be large; an effect the other way counts as inactive or inconclusive;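 note: IP1 builds up when IMPase is blocked and the TR-FRET signal falls; plate controls were basal vehicle for no effect and high inhibitor control for full effect; nearly all actives have a fitted effect of over 50% in size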
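Test compounds were applied to CHO-M1 cells previously cultured for 16–30 h at 2000 per well. A small lithium amount accompanied them; after 30 min at 37C, IP1 was quantified by TR-FRET.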
HPGD block = qHTS Assay for Inhibitors of HPGD (15-Hydroxyprostaglandin Dehydrogenase); AID 894, 2007; 15-hydroxyprostaglandin dehydrogenase [NAD(+)] (Homo sapiens), P15428; actives 4.3% (n = 150,000); purified HPGD, NADH fluorescence kinetic, PGE2 substrate; Potency, µM, for the others: top-dose activity change, negative = inhibition, most hits filed as inhibitors
Target sequence (P15428 whole entry, looked up): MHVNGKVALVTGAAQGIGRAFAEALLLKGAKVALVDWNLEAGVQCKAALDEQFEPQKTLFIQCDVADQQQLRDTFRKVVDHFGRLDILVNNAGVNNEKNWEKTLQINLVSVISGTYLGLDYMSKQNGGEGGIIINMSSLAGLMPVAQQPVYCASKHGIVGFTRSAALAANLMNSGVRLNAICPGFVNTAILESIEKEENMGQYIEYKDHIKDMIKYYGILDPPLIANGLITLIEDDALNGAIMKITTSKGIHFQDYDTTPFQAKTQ
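NADH formation kinetics: reaction with 30 uM PGE2 and 1 mM NAD+ (final), 20 nM enzyme, Tris-HCl pH 8 with Tween 20, after 15 min compound preincubation at room temperature. Fluorescence change, last versus first of five reads.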
Numbers without * were called inactive; ? = inconclusive; . = not tested or not shown; [ ] = another dose, or the depositor's remark. A selection: hits, their analogues and other compounds. The true share with any hit is near 9%. Unless noted, calls come from the whole dose curve; as a rule, active = well fitted inhibition curve with a large enough effect (not every such curve was filed as active); inconclusive = small, poorly fitted or top-dose-only effect, or another doubt; inactive = no such curve, though single readings can be large or run the other way. Unless noted, % is set by controls: 0 for no effect and ±100 for the full control effect; potency is the fitted concentration of half-maximal effect.

SMILES	Lamin A splicing	KinaseGlo FLuc	ALDH1A1 block	IMPase Li cell	HPGD block
O=C(c1cccc(F)c1)N1CCC[C@@]2(CCN(c3cccc(-c4ccccc4)c3)C2)C1	.	-1.7%	?	8.8%	-16.0%
COc1ccc(-c2cc([C@H](O)C3CCCCN3)c3ccccc3n2)cc1 (some centres undefined)	.	-25.1%[7.66 µM]	?	?	?
N#CCCCN1C(=O)C(=C(C#N)C#N)c2ccccc21	-15.8%[46 µM]	-6.1%	0.794µM*	11.2%	.
CCCCCC/C(C)=C1/SC(=S)NC1=O	6.8%	-3.5%	?	2.4%[38.3 µM]	12.6µM*
Cc1cc(NC(=O)NN2CCOCC2)nn1-c1c(Cl)cc(Cl)cc1Cl	.	.	5.2%	.	.
O=C(NCCc1ccccn1)c1cccc(S(=O)(=O)N2CCc3ccccc32)c1	.	-1.2%	20µM*	2.0%	.
CCN(CC)C(=O)c1ccc(Nc2nnc(C)c3ccccc23)cc1	-12.8%	11.2µM*	3.98µM*	-13.6%	2.24µM*
Fc1cccc(Cl)c1/C=N/Nc1ccccn1	-12.9%[46 µM]	-2.1%	-0.2%	13.2%	.
CCCCC(=O)Nc1nc(C)c(-c2csc(Nc3cc(Cl)ccc3OC)n2)s1	9.7%	-4.3%	10µM*	15.5%[38.3 µM]	?
Cc1ccc(S(=O)(=O)N(CC(=O)NCCSCc2ccco2)c2ccc(F)cc2)cc1	.	.	28.2µM*	.	.
Cc1ccc(S(=O)(=O)N2C(=O)C(C)SC2=Nc2ccccc2)cc1 (centres undefined)	16.0%	1.2%	?	-4.4%	-4.7%
COc1ccc(NC(=O)CSc2nnc(NC(=O)Nc3ccccc3)s2)c(OC)c1	12.8%[46 µM]	.	.	.	.
COC(=O)C1=C(C)N(Cc2ccccc2)C2=C(C(C)=O)C(c3ccccc3)[C@@](O)(C(=O)OC)C(=O)N2C1c1ccccc1 (some centres undefined)	.	.	-5.6%[13.5 µM]	.	.
COc1ccc(CCNC2CC(=O)N(CCc3ccc(OC)c(OC)c3)C2=O)cc1 (centres undefined)	15.3%	-2.0%	17.8µM*	27.3%[38.3 µM]	-10.5%
COc1cc(C(=O)OCC(=O)NC2CCS(=O)(=O)C2)ccc1OCc1c(C)noc1C (centres undefined)	-17.4%	0.6%	-0.4%	-2.3%	-14.8%
CCCc1[nH][nH]c(=O)c1C(c1cccc(Cl)c1)C(C#N)C#N (centres undefined)	-2.4%	0.9%	14.1µM*	-5.2%[38.3 µM]	15.8µM*
COc1ccc(NC(=O)c2ccc(Oc3ncccn3)cc2)cc1	?	-1.7%	-3.3%	-0.1%	.
CN(C)Cc1ccccc1-c1cc(NCc2cccs2)ncn1	1.4%	.	8.1%	18.0%	.
C/C(=N\NC(=O)CSc1nc2ccccc2[nH]1)c1ccncc1	.	9.0%	?	7.5%	.
CCOC(=O)c1ccc(NC2(c3ccccc3)C(=O)c3ccccc3C2=O)cc1	-17.2%[46 µM]	.	.	.	.
c1ccc(Cn2nnc3c(N4CCc5ccccc54)ncnc32)cc1	-16.2%	0.5%	?	-11.0%	?
COc1ccc(NC(=O)CC2C(=O)N(c3ccc(F)cc3)C(=S)N2NC(=O)c2ccccc2)cc1 (centres undefined)	?	-1.1%	-2.6%	-0.6%	0.6%
O=C(NCC1CCCO1)c1sc2cc(Cl)ccc2c1Cl (centres undefined)	?	-0.8%	?	16.6%	14.1µM*
Fc1ccc(N=C2NN=C(c3cc(F)ccc3F)CS2)cc1	?	-1.2%	?	3.1%	-20.8%
CCCN1CCN(c2ncnc3c2nnn3Cc2ccccc2)CC1	-15.4%	-4.0%	10µM*	55.0%[38.3 µM]	25.1µM*
SMILES	Lamin A splicing	KinaseGlo FLuc	ALDH1A1 block	IMPase Li cell	HPGD block
CCCCN1C(=O)C2C3C=CC(C2C1=O)C1C2C(=O)N(CCCC)C(=O)C2C31 (centres undefined)	-1.0%	4.3%	6.3%	8.1%	-8.2%
CC(C)(C)c1ccc(OCC(=O)NCc2ccco2)c(Br)c1	2.5%	0.9%	17.8µM*	0.6%[38.3 µM]	-27.5%
CC(=O)Nc1ccc(NC(=O)c2ccc(NS(=O)(=O)c3cc(C(C)(C)C)cc(C)c3C)cc2)cc1	?	1.1%	-3.6%	-4.9%	-22.4%
Cc1ccc(-c2cc(C(=O)N/N=C/C=C/c3ccccc3)n[nH]2)s1	?	0.1%	?	0.6%	31.6µM*
CN1CCN(C(=O)c2cc(-c3ccco3)on2)CC1	6.0%	-4.1%	-4.7%	19.1%[38.3 µM]	31.6µM*
CCN(Cc1ccncc1)Cc1c(O)ccc2ccccc12	.	0.9%	10µM*	-2.0%	.
O=S(Cc1cc(Sc2ccccc2)nc(-c2ccccc2)n1)c1ccccc1 (centres undefined)	?	-3.6%	-11.5%	51.7%[38.3 µM]	-17.5%
CCN1CCN(c2ccc(NC(=O)c3ccc([N+](=O)[O-])o3)cc2Cl)CC1	?	0.3%	20µM*	20.3%	.
COc1ccc(O)c(-c2[nH]ncc2C(=O)c2ccccc2)c1	8.5%	1.4%	7.94µM*	-3.9%[38.3 µM]	-21.4%
Cc1cc2c(cc1Cl)N(C(=O)Nc1ccnc3ccccc13)CC2	?	-0.3%	-9.4%	5.0%	-9.0%
CN1C(=O)C(=O)N(CC(=O)N2CCc3ccccc32)C1=O	4.6%	3.3%	-2.8%	17.5%[38.3 µM]	-20.1%
CN(Cc1ccco1)C(=O)c1c[nH]c2ccc(S(=O)(=O)Nc3ccc4c(c3)OCCO4)cc2c1=O	-7.2%	0.4%	22.4µM*	-8.1%	17.8µM*
CSc1ncccc1C(=O)OCc1ccccc1Cl	-3.9%[46 µM]	?	?	35.4%	.
Cc1ccc(CN(C(=O)c2csnn2)C(C(=O)NC2CCCC2)c2ccc(C)o2)cc1 (centres undefined)	-13.4%	0.4%	14.1µM*	3.8%	-17.1%
O=C(N/N=C1/C[C@@H](O)[C@@H](O)[C@@H]2[C@@H]3C(=O)N(C[C@@H]4CCCO4)C(=O)[C@H]3CC[C@@H]12)OCc1ccccc1	.	.	-4.7%[13.5 µM]	.	.
O=C(Nc1cccc(OC(F)(F)F)c1)c1ccc(Br)o1	?	-2.4%	22.4µM*	6.9%[38.3 µM]	25.1µM*
CCOc1cc(/C=C2/NC(=O)N(Cc3ccccc3F)C2=O)ccc1O	6.1%	2.5%	8.91µM*	11.6%	-10.7%
COc1ccc(C2C(C(=O)N3CCOCC3)c3ccccc3C(=O)N2c2ccc(OC)cc2)cc1 (centres undefined)	6.8%	-2.0%	14.1µM*	3.8%[38.3 µM]	-10.1%
COc1cc(OC)c(C2CC(=O)N3CN(c4ccc(C)cc4)CSC3=C2C#N)cc1OC (centres undefined)	2.4%	0.7%	7.94µM*	-3.2%[38.3 µM]	7.08µM*
COc1ccc(NC(=S)Nn2cnnc2)cc1OC	14.2%[46 µM]	0.9%	3.98µM*	0.9%	.
CN(c1ccc(C(=O)NCC2CCCO2)cc1)S(=O)(=O)c1ccccc1 (centres undefined)	-0.3%	0.1%	15.3%	5.0%[38.3 µM]	14.1µM*
CCCCSc1nnc2[nH]c(=O)cc(N)n12	5.0%	18.2%	?	21.8%[38.3 µM]	15.8µM*
CCOC(=O)CC1CCCCN1Cc1cn[nH]c1-c1ccc(F)cc1F (centres undefined)	?	-1.4%	12.9%	16.3%	.
